pS6 MEF inh = mTORC1 pathway inhibition measured by phospho-rpS6 | Tsc2-/- p53-/- MEF, phospho-rpS6 immunofluorescence/PI, 24 h | Potency, µM (series often up to 38.3 µM), for the others: at the highest dose activity change, negative = inhibition, actives largely listed as inhibitors | hit rate 0.78% among 44,000 | AID 493208;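 note: plate controls were DMSO for no effect and rapamycin for full effect; nearly all actives have a fitted effect of over 50% in size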
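Readout is phospho-S6 Alexa 488 signal normalized to PI per well, reported as % active cells with thresholds set from rapamycin (7.5 nM) and DMSO controls. Cells: Tsc2-/-, p53-/- MEFs, 24 hrs compound at 37 C; PI cell number serves as viability.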
PMP22 txn prim = modulates PMP22 transcription in S16 Schwann cells; S16 Pmp22-F2sN Schwann cells, FLuc/NLuc coincidence luminescence, 24 h; Potency, µM (doses to about 57.5 µM), for the others: top-dose activity change, negative = inhibition, usual class: inhibitors; AID 1508649; hit rate 2% among 43,000; active = clear falling dose curves in both reporters; inconclusive = both reporters move, but less clearly or upward; inactive = either reporter flat; the % is the NLuc reporter signal; note: % is set by controls: 0 for no effect and ±100 for the full control effect
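S16(c9) Schwann cells with FLuc/NLuc coincidence reporter in the Pmp22 3' UTR; compounds pin-transferred, 24 h at 37C. Dual-luciferase read: FLuc first, then NLuc after Stop&Glo, each 10 min at room temperature.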
HTT-AS act = activates huntingtin-antisense promoter activity. HEK293 HTT-AS promoter firefly luciferase reporter, 24 h; response scale: percent change from vehicle, -100% = no light. Potency, µM (doses to about 57.5 µM), inactives show at the top dose activity change, positive = activation, usual class: activators. hit rate 0.24% among 48,000; note: nearly all actives have a fitted effect of over 55% in size
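HEK293 cells carrying firefly luciferase reporters were seeded at 2,500 per well in Opti-MEM and cultured for 24 h. They were then treated with compounds at up to 57.5 uM final for 24 h at 37 degrees C before Dual-Glo luminescence readout.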
HTT prom inh = HTT promoter inhibition | HEK293 HTT promoter firefly luciferase reporter, 24 h | Potency, µM (series often up to 57.5 µM), inactives show top-dose activity change, negative = inhibition, hits mostly inhibitors | hit rate 0.93% among 48,000; note: nearly all actives have a fitted effect of over 50% in size
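HEK293 cells carrying firefly luciferase reporters were seeded at 2,500 per well in Opti-MEM and cultured for 24 h. They were then treated with compounds at up to 57.5 uM final for 24 h at 37 degrees C before Dual-Glo luminescence readout.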
S16 viability = toxic to S16 Pmp22-F2sN Schwann cells; S16 Pmp22-F2sN Schwann cells viability, CellTiter-Glo, 24 h; hit rate 0.48% among 43,000; AID 1508642; Potency, µM (doses to about 57.5 µM), for the others: at the top dose activity change, negative = cytotoxicity, usual class: cytotoxic; note: % is set by controls: 0 for no effect and ±100 for the full control effect; nearly all actives have a fitted effect of over 65% in size
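S16 Pmp22-F2sN Schwann cells (500-1,000/well) in phenol-red-free DMEM with 10% FBS received 23 nL compound by pin tool for 24 h at 37 °C. Viability was then read as CellTiter-Glo luminescence after 15 min at room temperature.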
SKOV3 invasion = blocks SKOV3ip1 adhesion and invasion in omental model. SKOV3ip1-GFP adhesion/invasion on 3D omental model, fluorescence. Potency, µM (series often up to 45.8 µM), without a hit: top-dose activity change, negative = inhibition, hits mostly inhibitors. hit rate 0.1% among 46,000;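 note: plate controls were DMSO wells for no effect and tomatine positive control wells for full effect; nearly all actives have a fitted effect of over 65% in size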
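A 3D layer of primary human omental fibroblasts, mesothelial cells, fibronectin and collagen I, grown 48 hr, received SKOV3ip1-GFP cells in serum-free medium plus compounds at 0.36-46 umol/L. After 2 hr RT and 16 hr 37 C, fixed adherent GFP cells were counted; normalized to DMSO and tomatine.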
* = called active by the depositor; i = inactive; ? = inconclusive; · = no result given; ! = not confirmed by another sample. Sampled rows, rich in hits. Any-hit rate of the full collection: about 3.6%. Unless noted, calls come from the whole dose curve; as a rule, active = well fitted curve in the direction sought with a large enough effect; inconclusive = small, poorly fitted or top-dose-only effect, or another doubt; inactive = no such curve, though single readings can be large; an effect the other way counts as inactive or inconclusive. Potency is the fitted concentration of half-maximal effect.

SMILES | pS6 MEF inh | PMP22 txn prim | HTT-AS act | HTT prom inh | S16 viability | SKOV3 invasion
Cc1nc2cc(-c3ccccc3)nn2c(C)c1CCC(=O)NCCc1ccccc1 | -3.0% | -7.9% | -74.0% | 7.08µM* | ? | -8.0%
CC(=O)NCC(=O)N1[C@H]2CC[C@H]1c1cc(Nc3ncc(C(F)(F)F)c(NC4CCC4)n3)ccc12 | · | · | -38.8% | ? | · | -14.6%
CCOC(=O)c1ccc(N2C(=O)c3n[nH]c(-c4cccs4)c3C2c2cccc(F)c2)cc1 (configuration not stated) | 18.5µM* | ? | -25.0% | ? | -17.2% | ?
COc1ccc(OC(=O)CSc2nnc(-c3ccc(F)cc3)o2)cc1 | -0.7% | -12.5% | -5.5% | 2.8% | -5.8% | 8.4%
Cc1ccccc1CN1C(=O)C(O)(CC(=O)c2ccccc2)c2cc(Cl)ccc21 (configuration not stated) | 11.7µM* | ? | -31.8% | ? | ? | ?
Cc1ccc(-n2ncc3c(N4CCCCCC4)ncnc32)cc1Cl | 0.5% | -0.8% | -79.6% | 0.355µM* | 10.7% | 1.3%
N#Cc1ccc(Oc2ccc3c(c2)COB3O)cc1 | · | · | 0.2% | -0.7% | · | -5.3%
O=C(NCCC1=CCCCC1)c1ccc2c(c1)N(Cc1ccc(Cl)cc1)C(=O)c1ccccc1S2=O (configuration not stated) | -8.9% | ? | -29.8% | -18.3% | -0.3% | 9.5%
c1ccc2[nH]c(-c3cscn3)nc2c1 | · | · | 19.3µM*! | 67.3% | · | -2.2%
Cc1ccc(Nc2nc3nonc3nc2Nc2cccc(C(F)(F)F)c2)cc1Cl | ? | 7.61µM* | -91.0% | 1.26µM* | 11.2µM* | -16.0%
O=C(Cn1c(=O)c2ccccc2n(CC(=O)Nc2ccc(Cl)cc2)c1=O)NCCc1ccccc1 | 16.5µM* | -5.2% | -34.3% | ? | -21.3% | -12.7%
Cc1ccccc1-c1noc(-c2cc3ccccc3oc2=O)n1 | 5.4% | ? | 2.51µM* | 109.6% | 9.9% | i
COc1cc(NC(=O)CCS(=O)(=O)c2nc(-c3cccs3)cc(C(F)(F)F)n2)cc(OC)c1OC | ? | ? | -36.5% | ? | ? | ?
C[C@]12C=CC(=O)N[C@@H]1CC[C@H]1[C@H]3CC[C@@H](C(=O)Nc4cc(C(F)(F)F)ccc4C(F)(F)F)[C@@]3(C)CC[C@@H]12 | · | · | -3.5% | -6.7% | · | -6.2%
CCOc1ccc(CCNC(=O)c2ccc(Nc3nc4ccccc4n4nnnc34)cc2)cc1OCC | -0.8% | ? | -5.3% | 1.2% | -26.9% | -27.8%
CC(C)(C)c1ccc(C(=O)NCC(c2cccs2)S(=O)(=O)c2ccc(F)cc2)cc1 (configuration not stated) | -2.8% | ? | -58.4% | 20µM* | ? | 1.6%
CCCN1CCN(c2ncnc3sc(C(=O)Nc4c(C)cc(C)cc4C)c(C)c23)CC1 | 10.8% | ? | 10.4% | -9.6% | 25.1µM* | 81.1%
COc1ccc(NC(=O)CSc2nc3ccccc3nc2N2CCCCC2)cc1 | -0.5% | -18.7% | -25.1% | -10.8% | 19.9% | 4.1%
Cn1c(NCc2ccccc2F)nc2ccccc21 | 0.1% | 18.5% | 5.01µM* | 70.3% | 12.2% | 3.9%
Cc1ccc(CS(=O)(=O)c2ncc(Cl)c(C(=O)Nc3nc4ccc(C)cc4s3)n2)cc1 | -0.3% | 6.48µM* | -85.8% | ? | 20µM* | 25.1µM*
CC(=O)N1CCCc2cc(S(=O)(=O)N3CCC(C(=O)Nc4ccc(C)cc4Cl)CC3)ccc21 | 1.0% | ? | -30.5% | ? | -1.3% | -0.8%
CCOC(=O)C1CCN(C(=O)Cn2nc(CC)n3c(cc4sccc43)c2=O)CC1 | -0.4% | -16.6% | -78.2% | 2.82µM* | -8.1% | i
COc1ccc2[nH]cc(CCN=C(NC(=O)c3ccccc3C)Nc3nc(C)cc(C)n3)c2c1 | 1.2% | ? | 8.8% | -12.1% | -4.3% | 6.0%
O=C(NC1CCCCC1)/C(=C/c1ccc(Cl)cc1)NC(=O)c1ccccc1 | 14.7µM* | ? | -10.0% | 10.1% | ? | -13.5%
O=C(Nc1ccc(F)cc1)c1csc2c1CCCCC2 | ? | -18.8% | -95.0% | ? | -14.1% | 15.6%
SMILES | pS6 MEF inh | PMP22 txn prim | HTT-AS act | HTT prom inh | S16 viability | SKOV3 invasion
Cc1ncc(CO)c2c1Oc1nc(-c3ccc(Cl)cc3)nc(SCC(=O)N3CCCCC3)c1C2 | -2.4% | ? | -12.4% | -21.4% | ? | 2.2%
CCOc1ccc(NC(=O)Cc2ccc(NC(=O)N3CCCCc4ccccc43)cc2)cc1 | -3.7% | -9.5% | -16.4% | -31.4% | 14.1µM* | -0.6%
CCOc1cc2ncc(C#N)c(Nc3ccc(F)c(Cl)c3)c2cc1NC(=O)C=CCN(C)C | · | · | -29.7% | -5.9% | · | -2.3%
CO[C@H]1C=CC=C(C)C(=O)NC2=CC(=O)C(NCCN(C)C)=C(C[C@@H](C)C[C@H](OC)[C@@H](O)[C@@H](C)C=C(C)[C@@H]1OC(N)=O)C2=O | · | · | -91.7% | ? | · | -6.5%
Nc1ncnc2c1c(-c1cnc3[nH]ccc3c1)nn2C1CCCC1 | · | · | -37.7% | ? | · | ?
CCOc1ccc(S(=O)(=O)NCC(c2cccs2)S(=O)(=O)c2ccc(C)cc2)cc1 (configuration not stated) | ? | ? | -9.6% | -21.7% | ? | ?
Cc1ccc(NC(=O)CSc2nc(-c3ccco3)cc(C(F)(F)F)n2)cc1C | ? | ? | -28.9% | ? | -25.6% | -15.3%
O=C(CSc1nnc2[nH]c(=O)cc(-c3ccccc3)n12)Nc1cc(C(F)(F)F)ccc1Cl | -6.7% | ? | 17.8µM* | 36.4% | -6.2% | -1.6%
Cc1cnc(-c2cnc(NCCNc3ccc(C#N)cn3)nc2-c2ccc(Cl)cc2Cl)[nH]1 | · | · | -21.4% | -22.4% | · | -16.8%
N#CNC(=NCCCCCCOc1ccc(Cl)cc1)Nc1ccncc1 | · | · | -43.8% | ? | · | -8.9%
CC(C)c1nn2c(=O)cc(COC(=O)c3ccccc3Cl)nc2s1 | -9.9% | ? | ? | 24.7% | -4.6% | 6.6%
CCCCOc1cccc(C(=O)N(Cc2ccc(C)o2)c2ccccn2)c1 | -21.4% | ? | -48.0% | 28.2µM* | -5.8% | -4.7%
